High-throughput results deposited in PubChem BioAssay by National Center for Advancing Translational Sciences (NCATS).
HCV inh = blocks hepatitis C virus; Huh7.5.1 HCVcc-Cre infection, luciferase reporter, 44 h; Potency, µM (series often up to 41.8 µM), most hits filed as inhibitors; hit rate 3.4% among 340,000; AID 651820
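Antiviral activity was scored by luciferase reporter output from cells infected with HCVcc-Cre (~0.5 moi) in presence of compound, 44 h infection period, cells seeded 1,000/well 4 h prior.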
HCMV inh = inhibitors of human cytomegalovirus | hit rate 4.5% among 410,000 | activity change, negative = inhibition, % at 57.5 µM | HFF cells, HCMV-luciferase reporter, 72 h; hits give low values; in the data active means activity change below about -60%; inconclusive means no clear call, values can overlap the other calls; inactive means above about -39%
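Steps: HFFs plated, 16 h 37C; compounds added; HCMV-luciferase added to MOI 1 PFU/cell; 72 h 37C; OneGlo reagent, 5 min room temperature; luminescence read, normalized to controls.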
Pf growth 96h = inhibits malaria parasite growth, 96 h | P. falciparum luciferase reporter growth, 96 h | Potency, µM (highest dose often 28.7 µM), usual class: inhibitors | hit rate 6.9% among 320,000
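Readout is luminescence from an integrated firefly luciferase in P. falciparum. Red cells, 2% hematocrit and 0.05% parasitemia final, were cultured with compound through two parasite generations (96 hours) at 37 C, 5% CO2.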
Lassa entry inh = blocks Lassa virus binding to or entry into cells; Lassa virus pseudotype entry inhibition, cell reporter; Potency, µM (top dose mostly 37.9 µM), hits mostly inhibitors; hit rate 1.2% among 300,000; calls by dose curve; tested in HEK293 cells; further: nearly all actives have a fitted effect of over 50% in size
Pf growth 48h = P. falciparum growth inhibition at 48 hours (one generation); P. falciparum luciferase growth in erythrocytes, 48 h; Potency, µM (titrated, usually from 28.7 µM), usual class: inhibitors; hit rate 5.9% among 310,000
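Luciferase-expressing parasites in RBCs, 2% Hct / 0.1% parasitemia final; RPMI 1640 + 0.5% Albumax; 37 C, 5% CO2, one generation; luminescence read-out, lower signal = inhibition.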
MARV entry inh = blocks Marburg virus binding to or entry into cells | Potency, µM (doses to about 37.8 µM), most hits filed as inhibitors | hit rate 1.8% among 300,000 | Marburg virus pseudotyped entry inhibition, cell reporter; calls by dose curve; tested in HEK293 cells
Of the large screens only hits and unclear results are named; the others gave an inactive call. This is a sample that favours compounds with a hit; in the whole collection about 14% have one here. Unless noted, the call rests on the fitted dose curve; in most records, active means well fitted inhibition curve with a large enough effect; inconclusive means small, poorly fitted or top-dose-only effect, or another doubt; inactive means no such curve, though single readings can be large or run the other way.

CS(=O)(=O)CCNCc1ccc(-c2ccc3ncnc(Nc4ccc(OCc5cccc(F)c5)c(Cl)c4)c3c2)o1	none (no result: HCV inh, Lassa entry inh, MARV entry inh)
COc1ccc(CNC(=O)C2(CC3CC(c4ccccc4)=NO3)CCN(C(=O)C3CCCC3)CC2)cc1 (configuration not stated)	Pf growth 96h 5.22µM, Pf growth 48h inconclusive (no result: Lassa entry inh, MARV entry inh)
CCOC(=O)c1c(C)c(-c2ccccc2)n(CC(=O)NCCc2cccc(C)c2)c1C	MARV entry inh inconclusive (no result: HCV inh, Pf growth 96h, Lassa entry inh, Pf growth 48h)
CCOc1cc(/C=C2\SC(=N)N(c3nccs3)C2=O)ccc1OCCN1CCOCC1	HCMV inh -70, Pf growth 96h 4.1µM, Lassa entry inh inconclusive, Pf growth 48h inconclusive, MARV entry inh inconclusive
O=C(c1ccc(Br)o1)N1N=C(c2ccc(Cl)cc2)CC1c1ccco1 (configuration not stated)	HCV inh inconclusive, HCMV inh inconclusive, Pf growth 96h 9.28µM, Pf growth 48h inconclusive
O=C(Nc1ccccc1N1CCN(C(=O)c2ccc(Cl)cc2)CC1)c1cc(Br)ccc1Cl	Pf growth 96h 4.65µM, Lassa entry inh inconclusive, Pf growth 48h 6.57µM, MARV entry inh inconclusive
COc1ccc(OC)c(N2C(=O)C(Cl)=C(N3CCCCC3)C2=O)c1	Lassa entry inh inconclusive
Cc1cc(NC(=O)C(C)(C)C)cc(-c2nc3ncccc3o2)c1O	none (no result: HCV inh, Pf growth 96h, Pf growth 48h)
COc1ccccc1CNC(=O)CCSCc1cccc(Cl)c1	Pf growth 96h 1.2µM
CCCCN1CC(COc2ccccc2)OC1=O (configuration not stated)	Pf growth 96h 2.9µM
Cc1ccc(C(=O)N/C(=C/c2ccc(-c3cccc([N+](=O)[O-])c3)o2)C(=O)NC(C)(C)C)cc1	HCV inh inconclusive, Lassa entry inh inconclusive, MARV entry inh inconclusive
COc1cccc(CSc2nc3cc(OC)c(OC)cc3c3nc(CCn4nc(C)cc4C)nn23)c1	none (no result: HCV inh, Pf growth 96h, Pf growth 48h)
O=C(Nc1ccc2nc3n(c(=O)c2c1)CCCC3)c1cncc(Br)c1	HCV inh inconclusive, HCMV inh -63.3 (no result: Pf growth 96h, Lassa entry inh, Pf growth 48h, MARV entry inh)
N#Cc1ccc(-c2ccccc2)nc1SCC(=O)c1cc2ccccc2oc1=O	Pf growth 96h inconclusive, Lassa entry inh inconclusive, Pf growth 48h 9.3µM
Cc1ccc(NC(=O)Nc2nc(-c3ccc(C)s3)cs2)cc1	HCV inh inconclusive, Pf growth 96h 14.7µM, Lassa entry inh inconclusive
COc1ccc(NC(=O)Cn2nc(-c3ccncc3)ccc2=O)cc1Cl	none (no result: HCV inh, Pf growth 96h, Pf growth 48h, MARV entry inh)
COc1ccc(C2=NN(S(=O)(=O)c3ccccc3)C(c3ccccc3)C2)cc1 (configuration not stated)	HCV inh inconclusive, Pf growth 96h 6.57µM, Pf growth 48h inconclusive (no result: Lassa entry inh, MARV entry inh)
CCCC[C@H]1CN2[C@@H](CC[C@@H](C)[C@@H]2c2ccc(Br)cc2)C(=O)O1	none (no result: HCV inh, HCMV inh, Pf growth 96h, Lassa entry inh, Pf growth 48h)
Cc1ccc(C(=O)N/C(=C\c2ccc(-c3ccccc3[N+](=O)[O-])o2)C(=O)NCCN(C)C)cc1	Pf growth 96h inconclusive, Pf growth 48h 1.47µM, MARV entry inh inconclusive
CC12CCC(=O)N1C(C(=O)Nc1ccccc1N1CCCCC1)CS2 (configuration not stated)	Pf growth 96h inconclusive, Pf growth 48h 10µM
COc1ccc(OC)c(CNC(=O)NCc2noc3ccc(C)cc23)c1	none (no result: HCV inh, Pf growth 96h, Pf growth 48h, MARV entry inh)
Oc1c(Cl)cc(Cl)cc1/C=N/NC(=S)NC1CC2C=CC1C2 (configuration not stated)	HCV inh inconclusive, HCMV inh -67.8, Pf growth 96h inconclusive, Lassa entry inh inconclusive, Pf growth 48h 0.828µM, MARV entry inh inconclusive
CC1=C(C(=O)OCC(C)C)C(c2cccc(F)c2)N2C(=O)C(C)SC2=N1 (configuration not stated)	Pf growth 96h 12µM, Pf growth 48h 10µM, MARV entry inh inconclusive
O=C1CN(C(=O)N[C@@H](Cc2ccccc2)C(=O)N[C@H](Cc2ccccc2)C(=O)O)c2ccccc2N1	HCV inh 0.562µM (no result: Lassa entry inh, MARV entry inh)
Cc1ccc(-n2cc(CNCCCn3cccn3)c(-c3cccc(C)c3)n2)cc1	Pf growth 96h inconclusive, Lassa entry inh inconclusive, Pf growth 48h inconclusive, MARV entry inh inconclusive
O=C(Nc1ccc2c(c1)C(=O)OC2)c1ccccc1Cl	HCMV inh -91.4, MARV entry inh inconclusive
CCn1ccnc1CN(C)Cc1cn[nH]c1-c1ccc(OC)c(F)c1	HCMV inh -72
O=C(CCNS(=O)(=O)c1ccccc1C(F)(F)F)N1CCN(C(c2ccccc2)c2ccccc2)CC1	HCV inh inconclusive, Pf growth 96h inconclusive, Lassa entry inh inconclusive, Pf growth 48h inconclusive, MARV entry inh 7.08µM
Cc1ccc(NC(=S)N(CCCN2CCCC2)Cc2cccn2Cc2ccc(Cl)cc2)cc1C	HCV inh inconclusive, Lassa entry inh inconclusive, Pf growth 48h inconclusive, MARV entry inh inconclusive
Cc1ccc(Nc2sc(C(=O)c3ccccc3)c(N)c2C(=O)Nc2ccc(Cl)cc2)cc1	HCMV inh -103 (no result: HCV inh, Pf growth 96h, Pf growth 48h, MARV entry inh)
Cc1ccc(CN2C(=O)C3(c4ccccc42)N(c2cccc(F)c2)C(=O)CS3(=O)=O)cc1 (configuration not stated)	none (no result: HCV inh, Pf growth 96h, Pf growth 48h, MARV entry inh)
CC(C)(C)c1csc(NC(=O)Cn2cnc3ccccc3c2=O)n1	HCV inh 14µM
O=C(Nc1ccc(Cl)cc1)N1CCSC1=NCc1ccccc1	none
C#CCOCCOCCOCCNc1nc(N2CCN(C(=O)CCCCCCCCCCNC(=O)Cn3cc(CCCCCN)nn3)CC2)nc(N2CCN(C(=O)CCCCCCCCCCNC(=O)[C@@H](CCSC)n3cc(CCO)nn3)CC2)n1	Pf growth 96h 1µM, Pf growth 48h 1.2µM (no result: HCMV inh, Lassa entry inh, MARV entry inh)
Cc1ccc(Cl)cc1N1CCN(C(=O)CCC(=O)O)CC1	HCMV inh inconclusive
Nn1c(SCc2ccccn2)nncc1=O	Pf growth 96h 11.7µM, MARV entry inh inconclusive
O=C(CSc1nnc(NC(=O)c2ccccc2[N+](=O)[O-])s1)NC1CCCC1	none (no result: Pf growth 96h, Pf growth 48h)
CNC(=S)N1C2CCC1CC(NC(=O)NC13CC4CC(CC(C4)C1)C3)C2 (configuration not stated)	Pf growth 96h inconclusive, Pf growth 48h 11.7µM
O=c1[nH][nH]c2c1C(c1ccc(F)cc1)OC(CCc1ccccc1)C2 (configuration not stated)	none (no result: HCV inh, Pf growth 96h, Lassa entry inh, Pf growth 48h, MARV entry inh)
Cc1nc(CS(=O)c2ccc(Cl)cc2)cc(N2CCOCC2)n1 (configuration not stated)	MARV entry inh inconclusive
Cc1ccccc1CNC(=O)CN1CCSc2ccccc21	none (no result: HCV inh, Pf growth 96h, Pf growth 48h, MARV entry inh)
COc1ccc(C2C(C(=O)N3CCOCC3)CCC(=O)N2c2cc(OC)c(OC)c(OC)c2)cc1 (configuration not stated)	MARV entry inh inconclusive
CCN(CCCNS(=O)(=O)c1cc(-c2cc(C)no2)ccc1C)Cc1ccccc1	HCV inh 12.6µM, HCMV inh inconclusive, Pf growth 48h inconclusive (no result: Lassa entry inh, MARV entry inh)
CC(C)(C)c1ccc(C(=O)NCCC(=O)NCc2ccc(F)cc2)cc1	HCMV inh -82 (no result: HCV inh, Pf growth 96h, Lassa entry inh, Pf growth 48h, MARV entry inh)
